Platelet DG rel: platelet dense granule release activity; inhibition, %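 (compounds screened at 7.5 µM in platelet-rich plasma)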; actives 0.22% (n = 300,000); AID 1663; human platelet-rich plasma, SFLLRN dense granule ATP release, luminescence;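 active means mean replicate score, as percent of positive control, at or above 50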
SKKanGAS inh: inhibitors of SKKanGAS S. pyogenes growth in kanamycin (SK-promoter or general growth effect). BacTiter-Glo, 6 h. inhibition, % at 7.5 µM. actives 1.3% (n = 300,000). AID 1662;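 active means mean replicate score, as percent of positive control median, at least 50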;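 further: strain carries kanamycin resistance gene driven by streptokinase promoter and grows in 40 µg/ml kanamycin; loss of luminescence reflects streptokinase promoter inhibition or plain growth inhibition; 0% = median of DMSO wells and 100% = positive control at its reference dose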
PHOSPHO1 block: PHOSPHO1 (human) inhibition. Q8TCT1. recombinant PHOSPHO1, absorbance phosphatase assay. inhibition, % at 13.3 µM. actives 1.1% (n = 290,000). AID 1565; in the data active means inhibition above about 60%
TPT1 inh: C. albicans TPT1 enzyme inhibition | recombinant caTPT1, FP RNA substrate dephosphorylation | actives 0.81% (n = 300,000) | inhibition, % at 5 µM;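 active means inhibition above the mean of all tested compounds plus 3 SD, set per screening campaign, cut at about 24% in these data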;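 further: plate controls were DMSO alone for no effect and ferristatin control at 100 nM for full effect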
WT yeast gro inh: growth inhibition of WT yeast, mitochondrial fusion screen. mitochondrial fusion phenotypic screen, WT strain. inhibition, % at 10 µM. actives 2.1% (n = 190,000); in the data active means inhibition above about 58%; tested in S. cerevisiae
Rtt109 Vps75: C. albicans Rtt109 histone acetyltransferase inhibition. inhibition, % at 34.9 µM. actives 0.16% (n = 330,000). purified Rtt109/Vps75, ThioGlo CoA-SH fluorescence, 4 h. Q5AAJ8. AID 540336;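 active means inhibition of at least 50% in every replicate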
Target sequence (Q5AAJ8 whole entry, looked up): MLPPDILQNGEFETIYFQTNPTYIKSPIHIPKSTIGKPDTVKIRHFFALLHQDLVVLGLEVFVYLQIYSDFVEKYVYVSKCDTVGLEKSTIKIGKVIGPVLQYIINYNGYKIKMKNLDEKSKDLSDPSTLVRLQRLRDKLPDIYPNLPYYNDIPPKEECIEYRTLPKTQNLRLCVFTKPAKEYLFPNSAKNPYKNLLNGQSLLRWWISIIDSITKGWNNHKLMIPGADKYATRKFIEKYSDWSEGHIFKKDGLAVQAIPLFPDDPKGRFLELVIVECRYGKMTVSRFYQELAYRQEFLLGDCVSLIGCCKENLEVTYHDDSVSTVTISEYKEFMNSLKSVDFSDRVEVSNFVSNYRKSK
caTPT1 confirm: confirmation of Candida albicans TPT1 inhibitors | shares compounds with TPT1 inh | recombinant caTPT1, fluorescence polarization, RNase T1 coupled | inhibition, % at 5 µM | actives 74% (n = 2,400) | AID 2149;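 active means inhibition above the primary screen limit, the mean inhibition of all tested compounds plus 3 SD, cut at about 25% in these data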
RNase T1 counter: blocks Aspergillus oryzae RNase T1, a TPT1 counter-screen; actives 83% (n = 2,400); shares compounds with TPT1 inh; inhibition, % at 5 µM; RNase T1 cleavage, fluorescence polarization, 1536-well;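 active means inhibition above the solvent-only control well mean plus 3 SD, limit set per screening run, cut at about 23% in these data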;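 further: plate controls were DMSO wells with enzyme for no effect and wells without RNase T1 for full effect; inhibitors block cleavage so intact labeled substrate keeps polarization high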
Target sequence (P00651 whole entry, looked up): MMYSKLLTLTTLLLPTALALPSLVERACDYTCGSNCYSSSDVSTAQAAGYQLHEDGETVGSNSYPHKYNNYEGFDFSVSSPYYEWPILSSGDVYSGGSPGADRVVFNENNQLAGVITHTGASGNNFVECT
* hit, by the source's call; . = no result given. Rows were chosen to be rich in hits. Some 3.9% of all compounds tested hit in one or more screens of this group.

SMILES | Platelet DG rel | SKKanGAS inh | PHOSPHO1 block | TPT1 inh | WT yeast gro inh | Rtt109 Vps75 | caTPT1 confirm | RNase T1 counter
O=C(COC(=O)c1ccc2ncsc2c1)Nc1ccccc1Br | . | . | . | . | . | 4 | . | .
Fc1ccc(C2CC(c3ccco3)=NN2c2ccccc2)cc1 (centres undefined) | 1 | 37 | -10 | 3 | 19 | -16 | . | .
Cc1onc(-c2ccccc2)c1C(=O)NC(=S)NNC(=O)c1cc(-c2ccc(F)cc2)n[nH]1 | 2 | 119* | -6 | -1 | . | 1 | . | .
CN1C/C(=C/c2ccccc2[N+](=O)[O-])C(=O)/C(=C\c2ccccc2[N+](=O)[O-])C1 | . | . | . | . | . | 7 | . | .
Cc1ccc(-c2nn(-c3ccccc3)cc2C=C2C(=O)CC(C)(C)CC2=O)cc1 | 11 | 2 | 2 | -2 | -8 | -7 | . | .
Cc1nn(-c2ccccn2)c2c1C(=O)CC(C)(C)C2N=[N+]=[N-] (centres undefined) | . | . | . | . | . | 4 | . | .
CCC(c1nnc(SCC(=O)Nc2nnc(-c3ccccc3)o2)o1)N(C)C (centres undefined) | 2 | 0 | 40 | 15 | 1 | 3 | . | .
Nc1c(C(=O)c2ccccc2)sc2snc(SCC(=O)c3ccccc3)c12 | -6 | 49 | 32 | 102* | 44 | 18 | 71* | 77*
CC1=NN(C(N)=S)C(=O)C1N=Nc1ccccc1O (centres undefined) | -4 | 0 | . | -13 | . | 6 | . | .
O=C(CSc1nnc(-c2cccnc2)n1Cc1ccco1)c1ccc(Br)cc1 | 12 | -3 | 26 | 4 | 6 | 3 | . | .
CC(=O)Nc1ccc(C(=O)OCCCOC(=O)c2ccc(NC(C)=O)cc2)cc1 | 8 | 10 | 48 | -2 | . | 0 | . | .
CC(C)[C@@H](CO)N(C)S(=O)(=O)c1ccccc1Br | . | . | . | . | . | 2 | . | .
COc1ccc(C(=O)c2ccc([N+](=O)[O-])cc2)c(OC)c1OC | . | . | . | . | . | 4 | . | .
NC(=O)c1c(NC(=O)c2ccccc2)sc2c1CCN(Cc1ccccc1)C2 | 0 | -3 | -9 | 71* | . | -47 | 56* | 66*
CN1CCc2c(sc3nc(SCC(=O)NCc4ccco4)n(-c4ccccc4)c(=O)c23)C1 | 13 | 2 | 24 | 30* | . | 26 | 38* | 51*
CCC1=NN2C(=N)/C(=C\c3ccc(SCc4ccco4)o3)C(=O)N=C2S1 | 3 | 3 | 83* | 48* | 26 | 0 | 29* | 43*
CCn1c(-c2ccccc2)csc1=Nc1ccc(S(=O)(=O)O)cc1 | 0 | 0 | 1 | 1 | -7 | 1 | . | .
CC(C)c1ccc(N=c2c([N+](=O)[O-])nn(-c3ccc4c(c3)OCCO4)n2O)cc1 | -2 | 21 | 37 | 1 | 29 | -3 | . | .
O=C(O)C(=O)/C(=C\c1ccc(Cl)cc1)c1ccc2ccccc2n1 | 2 | 1 | 24 | 41* | -8 | 0 | 35* | 49*
CCOc1ccccc1N=Nc1c(C)[nH]n(C(N)=S)c1=O | -9 | 4 | 20 | 4 | . | 0 | . | .
Cc1cc(C(=O)O)cc(S(=O)(=O)Nc2c(C)nn(C)c2C)c1C | . | . | . | . | . | -1 | . | .
CCc1sc(C(=O)NNC(=O)c2cncc(Br)c2)cc1C | . | . | . | . | . | -5 | . | .
CSCCC(NC(=O)c1ccco1)C(=O)NNC(=O)c1n[nH]c(=O)c2ccccc12 (centres undefined) | . | . | . | . | . | -16 | . | .
CCN(CC)c1ccc(/C=C(\C#N)c2ccccn2)cc1 | 9 | 6 | -4 | 135* | 68* | 4 | 124* | 129*
CCCCn1c(=O)c(C(=O)N/N=C/c2ccc(F)cc2)c(O)c2ccccc21 | -7 | 11 | -10 | -1 | -4 | . | . | .
SMILES | Platelet DG rel | SKKanGAS inh | PHOSPHO1 block | TPT1 inh | WT yeast gro inh | Rtt109 Vps75 | caTPT1 confirm | RNase T1 counter
CC1=C(C(=O)Nc2cccc(C(=O)NC3CCCC(C)C3C)c2)SCCO1 (centres undefined) | -2 | 21 | 37 | 0 | . | -4 | . | .
COc1cc(/C=C(\C#N)C(=O)N2CCc3ccccc32)ccc1O | 2 | -8 | -5 | 36* | . | 8 | 71* | 76*
C[C@H]1COc2c(N3CCN(C)CC3)c(F)cc3c(=O)c(C(=O)O)cn1c23 | 3 | 107* | 36 | -4 | 7 | -11 | . | .
CC(=O)Nc1sc(/C(C#N)=C\c2cccc(Cl)c2)nc1-c1ccc(C)cc1 | 19 | 26 | 8 | 36* | -5 | -5 | 36* | 48*
O=C(Cn1cc([N+](=O)[O-])cn1)N1CCN(c2ccccc2)CC1 | 0 | 1 | 24 | 2 | . | -5 | . | .
COc1ccc(/C=C2\SC(=S)N(CCCC(=O)Nc3ccccn3)C2=O)cc1OC | -2 | 24 | -32 | 32* | 15 | -6 | 53* | 64*
N=C1/C(=C\c2ccc(-c3cccc(Cl)c3)o2)C(=O)N=C2SC=C(c3ccccc3)N12 | 3 | 17 | -4 | 60* | 0 | 1 | 44* | 56*
COc1ccccc1-n1nnnc1SCC(=O)Nc1cc(C)on1 | 6 | 1 | -10 | -1 | . | -4 | . | .
COc1ccc(CCn2c(=N)c(C(=O)NC3CCCC3)cc3c(=O)n4ccccc4nc32)cc1OC | 15 | 7 | 24 | 28* | . | -2 | 45* | 57*
COc1cc(/C=C2\SC(c3ccc(C)cc3)=NC2=O)cc(OC)c1O | 5 | 18 | 17 | 48* | 8 | 1 | 67* | 79*
OC(CNCCC(c1ccccc1)c1ccccc1)COc1ccccc1 (centres undefined) | 8 | 2 | 53 | -2 | 74* | 3 | . | .
O=C(CN1C(=O)/C(=C/c2ccco2)SC1=S)Nc1ccc(C(=O)O)c(O)c1 | 3 | -1 | 37 | 28* | . | 1 | 9 | 18
CN(C)c1ccc(/C=C2\SC(N3CCCCC3)=NC2=O)cc1 | 3 | -7 | 25 | 106* | . | -8 | 116* | 116*
CC(=O)N(\C=C/C=C/C=C1\Sc2ccccc2C1=O)c1ccccc1 | 3 | 9 | -23 | 58* | 16 | -3 | 84* | 94*
N#C/C(=C\c1ccc(-c2ccccc2)cc1)c1nc(-c2ccco2)cs1 | -6 | -6 | 9 | 61* | -8 | -11 | 21 | 28*
CCc1cc2c(=O)n(CCCOC)c(SCC(=O)Nc3oc(C)c4c(C)n[nH]c(=O)c34)nc2s1 | 1 | 17 | . | -2 | . | 4 | . | .
COC(=O)/C(C#N)=C/c1c[nH]c2ccccc12 | -4 | -7 | 18 | 2 | 9 | 14 | . | .
COc1cc(OC)c(OC)cc1/C=C1\Oc2cc(OCC(=O)N3Cc4ccccc4C[C@H]3C(=O)O)ccc2C1=O | -3 | 7 | 23 | 73* | . | -18 | 81* | 85*
Cc1[nH]c2ccccc2c1/C=C(\C#N)C(=O)NCc1ccccc1 | 0 | -5 | 3 | 31* | -17 | -3 | 41* | 49*
COc1ccc(-c2ccc(C3C(C#N)=C(N)Oc4n[nH]c(C)c43)o2)cc1 (centres undefined) | 11 | -2 | 34 | 111* | 1 | -5 | 99* | 101*

High-throughput results (PubChem)
